According to the supplement of paper PMC7380943:
Structures can show the parent of a compound that is named as a salt. ± gives the standard deviation of the averaged measurements.

System: CLZ3 (HCA2 human fibroblast dual HR-NHEJ reporter)
Assay: NHEJ repair efficiency (GFP+ cells) relative to control (log10 fold); higher = more non-homologous end joining
Details: 5 µM; doxycycline 0.5 ug/mL
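Wherever HR repair efficiency (tdTomato+ cells) relative to control is given: compound given one day before doxycycline, which switches on I-SceI endonuclease expression to create double-strand breaks within the integrated reporter.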
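Wherever NHEJ repair efficiency (GFP+ cells) relative to control is given: compound given one day ahead of doxycycline, which switches on I-SceI endonuclease to cut the chromosomally integrated reporter and create DSBs.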

Question: With `CC12CCC(CC1)C(C)(C)O2` [Eucalyptol] as the compound, how does the “NHEJ repair efficiency (log10)” value read?
Answer: 0.0692

Question: For `CC(C)=CCC[C@](C)(O[C@@H]1O[C@H](CO)[C@@H](O)[C@H](O)[C@H]1O)[C@H]1CC[C@]2(C)[C@@H]1[C@H](O)C[C@@H]1[C@@]3(C)CC[C@H](O)C(C)(C)[C@@H]3[C@@H](O[C@@H]3O[C@H](CO)[C@@H](O)[C@H](O)[C@H]3O[C@@H]3O[C@@H](C)[C@H](O)[C@@H](O)[C@H]3O)C[C@]12C` [Ginsenoside Re], which “NHEJ repair efficiency (log10)” value is on record?
Answer: -0.152

Question: Which “NHEJ repair efficiency (log10)” value does the source give for `COc1cc(-c2oc3cc(O)cc(O)c3c(=O)c2O[C@@H]2O[C@H](CO[C@H]3O[C@H](C)[C@@H](O)[C@H](O)[C@@H]3O)[C@@H](O)[C@H](O)[C@H]2O)ccc1O` [Narcissoside; Isorhamnetin-3-O-β-D-rutinoside] here?
Answer: 0.0544

Question: How did the “NHEJ repair efficiency (log10)” value turn out when `COc1ccc(/C=C/C(=O)O)cc1O` [Isoferulic Acid] was run?
Answer: -0.101

Question: `CC(/C=C/C=C(\C)C(=O)O[C@@H]1O[C@H](CO[C@@H]2O[C@H](CO)[C@@H](O)[C@H](O)[C@H]2O)[C@@H](O)[C@H](O)[C@H]1O)=C\C=C\C=C(C)\C=C\C=C(/C)C(=O)O[C@@H]1O[C@H](CO[C@@H]2O[C@H](CO)[C@@H](O)[C@H](O)[C@H]2O)[C@@H](O)[C@H](O)[C@H]1O` [Crocin I] was tested. Which “NHEJ repair efficiency (log10)” value did it give?
Answer: 0.0171

Question: `COc1cc(-c2cc(=O)c3c(O)c(OC)c(O)cc3o2)ccc1O` [Jaceosidin] was tested. Which “NHEJ repair efficiency (log10)” value did it give?
Answer: -0.028

System: CLZ3 (HCA2 human fibroblast dual HR-NHEJ reporter)
Assay: HR repair efficiency (tdTomato+ cells) relative to control (log10 fold); higher = more homologous recombination
Details: 5 µM; doxycycline 0.5 ug/mL

Question: `C[C@@H]1O[C@@H](O[C@H]2[C@H](O[C@H]3CC[C@@]4(C)[C@@H](CC[C@]5(C)[C@@H]4CC=C4[C@@H]6CC(C)(C)CC[C@]6(C(=O)O[C@@H]6O[C@H](CO[C@@H]7O[C@H](CO)[C@@H](O)[C@H](O)[C@H]7O)[C@@H](O)[C@H](O)[C@H]6O)CC[C@]45C)[C@]3(C)CO)OC[C@H](O)[C@@H]2O)[C@H](O)[C@H](O[C@@H]2O[C@H](CO)[C@@H](O)[C@H](O)[C@H]2O)[C@H]1O` [Macranthoidin A] was tested. Which “HR repair efficiency (log10)” value did it give?
Answer: 0.0324

Question: How did the “HR repair efficiency (log10)” value turn out when `C=C(C)[C@@H]1CC[C@]2(C)CC[C@]3(C)[C@H](CC[C@@H]4[C@@]5(C)CC[C@H](O)C(C)(C)[C@@H]5CC[C@]43C)[C@@H]12` [Lupeol] was run?
Answer: 0.06

Question: `c1cc2c(c3c1CC1c4cc5c(cc4CCN1C3)OCO5)OCO2` (stereo not given) [Tetrahydrocoptisine] was tested. Which “HR repair efficiency (log10)” value did it give?
Answer: -0.0746

Question: `OC[C@H]1O[C@@H](Oc2cc3c(O)cc(O)cc3[o+]c2-c2ccc(O)c(O)c2)[C@H](O)[C@@H](O)[C@@H]1O` [Cyanidin3-o-glucoside] was tested. Which “HR repair efficiency (log10)” value did it give?
Answer: 0.142

Question: With `O=c1cc(-c2ccc(O)c(O)c2)oc2c([C@@H]3O[C@H](CO)[C@@H](O)[C@H](O)[C@H]3O)c(O)cc(O)c12` [Orientin] as the compound, how does the “HR repair efficiency (log10)” value read?
Answer: 0.0493

Question: For `CC(C)=CCc1cc2c(cc1O)oc(=O)c1c3ccc(O)cc3oc21` [Psoralidin], which “HR repair efficiency (log10)” value is on record?
Answer: -0.0999

Question: Which “HR repair efficiency (log10)” value does the source give for `O=C(O)/C=C/c1ccc(O)c(O)c1` [Caffeic acid] here?
Answer: 0.0424

Question: How did the “HR repair efficiency (log10)” value turn out when `O=C1O[C@H]2[C@@H]3OC(=O)c4cc(O)c(O)c(O)c4-c4c(cc(O)c(O)c4O)C(=O)OC[C@H]2O[C@@H](OC(=O)c2cc(O)c(O)c(O)c2)[C@@H]3OC(=O)c2cc(O)c(O)c3c2[C@@H]2C1=CC(=O)[C@](O)(O3)C2(O)O` [Geraniin] was run?
Answer: 0.0593

Question: Which “HR repair efficiency (log10)” value does the source give for `C=CCc1ccc(O)c(OC)c1` [Eugenol] here?
Answer: -0.0172

Question: With `O=C1c2cccc(O)c2C(=O)c2c(O)cccc21` [1,8-Dihydroxyanthraquinone] as the compound, how does the “HR repair efficiency (log10)” value read?
Answer: -0.106

Question: Which “HR repair efficiency (log10)” value does the source give for `C[C@H]1O[C@@H](O[C@H]2CC[C@@]3(C)[C@@H](CC[C@]4(C)[C@@H]3C=CC3=C5CC(C)(C)CC[C@]5(CO)[C@H](O)C[C@]34C)[C@]2(C)CO)[C@H](O)[C@@H](O[C@@H]2O[C@H](CO)[C@@H](O)[C@H](O)[C@H]2O)[C@H]1O` [Saikosaponin B2] here?
Answer: 0.123

Question: `COc1ccc(-c2cc(=O)c3c(O)c(OC)c(O)c(OC)c3o2)cc1` [Nevadensin] was tested. Which “HR repair efficiency (log10)” value did it give?
Answer: 0.0179

Question: With `C=C[C@@H]1[C@@H](O[C@@H]2O[C@H](CO)[C@@H](O)[C@H](O)[C@H]2O)OC=C(C(=O)OC)[C@@H]1CCOC(=O)c1cc(O)c(O)c(O)c1` [Cornuside I] as the compound, how does the “HR repair efficiency (log10)” value read?
Answer: 0.0608

Question: For `O=c1oc2c(O)c(O)cc3c(=O)oc4c(O)c(O)cc1c4c23` [Ellagic acid], which “HR repair efficiency (log10)” value is on record?
Answer: -0.0224

Question: Which “HR repair efficiency (log10)” value does the source give for `C[C@H]1[C@H](OC(=O)CCC(=O)O)O[C@@H]2O[C@@]3(C)CC[C@H]4[C@H](C)CC[C@@H]1[C@@]24OO3` [Artesunate] here?
Answer: -0.241

Question: How did the “HR repair efficiency (log10)” value turn out when `COc1cc2c(cc1OC)[C@@H]1Cc3ccc(OC)c(OC)c3CN1CC2` [Tetrahydropalmatine] was run?
Answer: 0.0375

Question: `COc1cc(C2Oc3cc([C@H]4Oc5cc(O)cc(O)c5C(=O)[C@@H]4O)ccc3OC2CO)ccc1O` (stereo not given in full) [Silymarin Ⅱ] was tested. Which “HR repair efficiency (log10)” value did it give?
Answer: -0.127

Question: With `COc1c(O[C@@H]2O[C@H](CO)[C@@H](O)[C@H](O)[C@H]2O)cc2oc(-c3ccc(O)cc3)cc(=O)c2c1O` [Homoplantaginin] as the compound, how does the “HR repair efficiency (log10)” value read?
Answer: 0.0763 ± 0.07

Question: For `O=C1O[C@H]2[C@@H]3OC(=O)c4cc(O)c(O)c(O)c4-c4c(O)c(O)c5oc(=O)c6c(c(O)c(O)c7oc(=O)c4c5c76)-c4c(cc(O)c(O)c4O)C(=O)OC[C@H]3OC(O)[C@@H]2OC(=O)c2cc(O)c(O)c(O)c2-c2c1cc(O)c(O)c2O` (mixture of isomers) [Punicalagin], which “HR repair efficiency (log10)” value is on record?
Answer: -0.254

Question: With `O=C(O)c1cc(O)c2c(c1)[C@H]([C@H]1c3cc(C(=O)O)cc(O)c3C(=O)c3c(O[C@@H]4O[C@H](CO)[C@@H](O)[C@H](O)[C@H]4O)cccc31)c1cccc(O[C@@H]3O[C@H](CO)[C@@H](O)[C@H](O)[C@H]3O)c1C2=O` [Sennoside A] as the compound, how does the “HR repair efficiency (log10)” value read?
Answer: 0.131

Question: How did the “HR repair efficiency (log10)” value turn out when `O=C(/C=C/c1ccc(O)c(O)c1)O[C@H](Cc1ccc(O)c(O)c1)C(=O)O` [Rosmarinicacid] was run?
Answer: -0.328

Question: For `Cc1cc(O)c2c(c1)C(=O)c1cc(O)cc(O)c1C2=O` [Emodin], which “HR repair efficiency (log10)” value is on record?
Answer: 0.049

Question: Which “HR repair efficiency (log10)” value does the source give for `COC(=O)C1=CO[C@@H](O[C@@H]2O[C@H](CO)[C@@H](O)[C@H](O)[C@H]2O)[C@@H]2C(CO)=CC[C@H]12` [Geniposide] here?
Answer: 0.172

Question: How did the “HR repair efficiency (log10)” value turn out when `O=Cc1ccc(CO)o1` [5-Hydroxymethyl-2-furaldehyde (5-HMF)] was run?
Answer: -0.326

Question: How did the “HR repair efficiency (log10)” value turn out when `COc1ccc2cc3[n+](cc2c1OC)CCc1cc2c(cc1-3)OCO2` [Berberine hydrochloride] was run?
Answer: -0.283

Question: Which “HR repair efficiency (log10)” value does the source give for `COc1ccc(/C=C/C(=O)O)cc1O` [Isoferulic acid] here?
Answer: -0.0013

Question: `CC(C)=C1C/C=C(\C)CC/C=C(\C)CC1=O` [Germacrone] was tested. Which “HR repair efficiency (log10)” value did it give?
Answer: -0.103

Question: Which “HR repair efficiency (log10)” value does the source give for `C=C(CCC=C(C)C)[C@H]1CC[C@]2(C)[C@@H]1[C@H](O)C[C@@H]1[C@@]3(C)CC[C@H](O)C(C)(C)[C@@H]3[C@@H](O[C@@H]3O[C@H](CO)[C@@H](O)[C@H](O)[C@H]3O)C[C@]12C` [Ginsenoside Rk3] here?
Answer: 0.0532

Question: With `Oc1cc(O)c2c(c1)OC(c1ccc(O)c(O)c1)C(OC1(c3ccc(O)c(O)c3)Oc3cc(O)cc(O)c3C(O)C1O)C2` (stereo not given) [Procyanidins] as the compound, how does the “HR repair efficiency (log10)” value read?
Answer: 0.123

Question: With `COc1c(O)cc2occ(-c3ccc(O)cc3)c(=O)c2c1O` [Tectorigenin] as the compound, how does the “HR repair efficiency (log10)” value read?
Answer: -0.129

Question: For `C=C(C)[C@@H]1CC[C@]2(C(=O)O)CC[C@]3(C)[C@H](CC[C@@H]4[C@@]5(C)CCC(=O)C(C)(C)[C@@H]5CC[C@]43C)[C@@H]12` [Liquidambaric Acid], which “HR repair efficiency (log10)” value is on record?
Answer: 0.0487

Question: How did the “HR repair efficiency (log10)” value turn out when `COc1cc([C@@H]2[C@H]3CO[C@@]4(O)C(=O)[C@@H]2C=C([C@H]2Oc5cc(O)cc(O)c5C(=O)[C@@H]2O)[C@@H]34)ccc1O` [Silydianin] was run?
Answer: 0.076 ± 0.0068

Question: `C[C@@H]1CC[C@]2(C(=O)O)CC[C@]3(C)C(=CC[C@@H]4[C@@]5(C)CC[C@H](O)[C@@](C)(CO)[C@@H]5CC[C@]43C)[C@@H]2[C@]1(C)O` [Rotundic Acid] was tested. Which “HR repair efficiency (log10)” value did it give?
Answer: 0.0236

Question: How did the “HR repair efficiency (log10)” value turn out when `CC12CCC(CC1)C(C)(C)O2` [Eucalyptol] was run?
Answer: 0.0216

Question: `CC(C)=CCC[C@](C)(O[C@@H]1O[C@H](CO)[C@@H](O)[C@H](O)[C@H]1O)[C@H]1CC[C@]2(C)[C@@H]1[C@H](O)C[C@@H]1[C@@]3(C)CC[C@H](O)C(C)(C)[C@@H]3[C@@H](O[C@@H]3O[C@H](CO)[C@@H](O)[C@H](O)[C@H]3O[C@@H]3O[C@@H](C)[C@H](O)[C@@H](O)[C@H]3O)C[C@]12C` [Ginsenoside Re] was tested. Which “HR repair efficiency (log10)” value did it give?
Answer: -0.0179

Question: Which “HR repair efficiency (log10)” value does the source give for `COc1cc(-c2oc3cc(O)cc(O)c3c(=O)c2O[C@@H]2O[C@H](CO[C@H]3O[C@H](C)[C@@H](O)[C@H](O)[C@@H]3O)[C@@H](O)[C@H](O)[C@H]2O)ccc1O` [Narcissoside; Isorhamnetin-3-O-β-D-rutinoside] here?
Answer: -0.0269

Question: For `COc1ccc(/C=C/C(=O)O)cc1O` [Isoferulic Acid], which “HR repair efficiency (log10)” value is on record?
Answer: 0.0607

Question: How did the “HR repair efficiency (log10)” value turn out when `CC(/C=C/C=C(\C)C(=O)O[C@@H]1O[C@H](CO[C@@H]2O[C@H](CO)[C@@H](O)[C@H](O)[C@H]2O)[C@@H](O)[C@H](O)[C@H]1O)=C\C=C\C=C(C)\C=C\C=C(/C)C(=O)O[C@@H]1O[C@H](CO[C@@H]2O[C@H](CO)[C@@H](O)[C@H](O)[C@H]2O)[C@@H](O)[C@H](O)[C@H]1O` [Crocin I] was run?
Answer: 0.076

Question: With `COc1cc(-c2cc(=O)c3c(O)c(OC)c(O)cc3o2)ccc1O` [Jaceosidin] as the compound, how does the “HR repair efficiency (log10)” value read?
Answer: -0.105
